Laboratory results as given in article PMC5540273 (PLoS ONE, 2017).

What was measured:
Details in all cases: concentration: 1 μM, replicates: in singlicate; n = 1
[1] = system: ABL2
[2] = system: ACVR1B
[3] = system: ACVR1
[4] = system: ACVR2A
[5] = system: ACVR2B
[6] = system: ACVRL1
[7] = system: T1, ADCK3
T1 construct: gene CABC1

[8] = system: ADCK4
[9] = system: AKT1
[10] = system: AKT2
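Also: KINOMEscan kinase panel screen.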

Structure (SMILES)	%Inh [1]	%Inh [2]	%Inh [3]	%Inh [4]	%Inh [5]	%Inh [6]	%Inh [7]	%Inh [8]	%Inh [9]	%Inh [10]
CS(=O)(=O)CCNCc1ccc(-c2ccc3ncnc(Nc4ccc(OCc5ccccc5)c(Cl)c4)c3c2)o1.Cl [GW574783]	0%	0%	2%	4%	22%	0%	23%	20%	46%	21%
Cc1ccc(O)cc1Nc1cc(C(F)(F)F)nc2ccc(-c3ccncc3)cc12 [GW630823]	14%	0%	11%	0%	0%	0%	10%	0%	5%	1%
Cl.Fc1ccccc1COc1ccc(Nc2ncnc3ccc(-c4nnc(C(F)(F)F)o4)cc23)cc1Cl [GW424170]	0%	0%	0%	0%	0%	0%	0%	22%	0%	0%
COc1ccc(NC(=O)c2ccc(-c3cc(-c4nnc(C)o4)ccc3C)cc2)cc1 [GW595885]	16%	0%	0%	0%	5%	0%	0%	28%	0%	0%
